The supplement of paper PMC11732987, “Enantioselective OTUD7B fragment discovery through chemoproteomics screening and high-throughput optimisation” (Communications Chemistry, 2025)

Tests used:
Test in all cases: log2 ratio of Biotin-Ahx-Ub-VS probe labelling (fragment/DMSO); higher = less target engagement (more negative = stronger competition), active = hit call of the paper (q ≤ 0.05, log2 ratio ≤ -1)
Details in all cases: compound concentration: 200 uM; treatment time: 3 h
USP42 = target: T1, USP42 (UniProt Q9H9J4)
T1 sequence (whole entry): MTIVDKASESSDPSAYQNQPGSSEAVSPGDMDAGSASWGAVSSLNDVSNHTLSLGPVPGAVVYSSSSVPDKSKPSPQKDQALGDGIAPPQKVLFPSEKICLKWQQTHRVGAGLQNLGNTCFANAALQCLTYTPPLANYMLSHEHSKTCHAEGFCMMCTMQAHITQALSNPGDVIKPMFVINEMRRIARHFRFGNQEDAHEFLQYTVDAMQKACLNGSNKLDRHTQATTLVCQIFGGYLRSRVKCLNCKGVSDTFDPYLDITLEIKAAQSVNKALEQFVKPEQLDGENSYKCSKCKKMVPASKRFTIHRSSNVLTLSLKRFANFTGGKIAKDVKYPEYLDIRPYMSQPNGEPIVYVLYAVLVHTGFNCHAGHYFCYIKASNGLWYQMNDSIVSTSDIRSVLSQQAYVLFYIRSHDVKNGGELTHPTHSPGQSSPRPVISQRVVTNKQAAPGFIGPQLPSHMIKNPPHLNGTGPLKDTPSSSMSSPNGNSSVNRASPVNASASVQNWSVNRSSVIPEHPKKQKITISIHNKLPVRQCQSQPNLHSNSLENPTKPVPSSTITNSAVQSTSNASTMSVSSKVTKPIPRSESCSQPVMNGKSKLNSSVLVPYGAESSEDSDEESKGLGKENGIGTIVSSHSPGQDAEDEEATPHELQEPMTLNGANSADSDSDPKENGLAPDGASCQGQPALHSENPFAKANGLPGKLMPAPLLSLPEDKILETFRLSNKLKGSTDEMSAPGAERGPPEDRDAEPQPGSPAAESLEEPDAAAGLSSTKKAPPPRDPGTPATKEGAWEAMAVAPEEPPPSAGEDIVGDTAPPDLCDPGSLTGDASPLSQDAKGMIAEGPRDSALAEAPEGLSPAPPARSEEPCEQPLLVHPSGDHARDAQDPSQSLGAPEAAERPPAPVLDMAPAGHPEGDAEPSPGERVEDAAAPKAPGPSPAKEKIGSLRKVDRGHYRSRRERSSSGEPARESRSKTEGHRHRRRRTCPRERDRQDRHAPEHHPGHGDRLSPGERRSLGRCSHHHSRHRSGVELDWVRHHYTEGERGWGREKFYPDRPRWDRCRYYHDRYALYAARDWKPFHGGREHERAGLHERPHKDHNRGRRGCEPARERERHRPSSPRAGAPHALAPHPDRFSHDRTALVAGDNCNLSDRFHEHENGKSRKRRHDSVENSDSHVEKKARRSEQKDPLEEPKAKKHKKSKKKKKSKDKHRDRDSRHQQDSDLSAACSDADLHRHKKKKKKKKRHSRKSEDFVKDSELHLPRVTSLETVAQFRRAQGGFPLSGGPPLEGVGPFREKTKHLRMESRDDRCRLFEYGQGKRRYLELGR
Procedure, shortened: (§1)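 HEK293T lysate (495 µg per sample, in Tris/CHAPS/IGEPAL buffer with protease inhibitors) was exposed in triplicate for 3 h to fragment at 200 µM or to vehicle, then to Biotin-Ahx-Ub-VS at 0.5 µM final for 1 h. Labelled DUBs were enriched on NeutrAvidin, digested with LysC and trypsin, and analysed by diaPASEF LC-MS/MS. Spectronaut label-free quantities were normalised to the global median, and values are average log2 ratios of fragment over vehicle from an unpaired t-test. Only proteins with ≥2 unique peptides were used.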

USP46 = USP46 (UniProt P62068)
Chain of USP46 (P62068 whole entry): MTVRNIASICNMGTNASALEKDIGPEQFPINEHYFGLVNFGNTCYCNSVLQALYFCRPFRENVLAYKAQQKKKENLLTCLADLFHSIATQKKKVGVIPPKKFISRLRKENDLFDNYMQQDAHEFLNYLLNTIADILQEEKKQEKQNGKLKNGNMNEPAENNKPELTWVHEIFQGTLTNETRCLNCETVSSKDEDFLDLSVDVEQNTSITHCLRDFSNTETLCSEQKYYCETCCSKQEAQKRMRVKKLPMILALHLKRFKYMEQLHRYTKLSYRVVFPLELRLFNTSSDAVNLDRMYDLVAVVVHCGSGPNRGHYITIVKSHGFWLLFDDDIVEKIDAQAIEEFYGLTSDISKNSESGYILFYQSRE
Procedure, shortened: as §1

USP47 = target: T2, USP47 (UniProt Q96K76)
T2 sequence (whole entry): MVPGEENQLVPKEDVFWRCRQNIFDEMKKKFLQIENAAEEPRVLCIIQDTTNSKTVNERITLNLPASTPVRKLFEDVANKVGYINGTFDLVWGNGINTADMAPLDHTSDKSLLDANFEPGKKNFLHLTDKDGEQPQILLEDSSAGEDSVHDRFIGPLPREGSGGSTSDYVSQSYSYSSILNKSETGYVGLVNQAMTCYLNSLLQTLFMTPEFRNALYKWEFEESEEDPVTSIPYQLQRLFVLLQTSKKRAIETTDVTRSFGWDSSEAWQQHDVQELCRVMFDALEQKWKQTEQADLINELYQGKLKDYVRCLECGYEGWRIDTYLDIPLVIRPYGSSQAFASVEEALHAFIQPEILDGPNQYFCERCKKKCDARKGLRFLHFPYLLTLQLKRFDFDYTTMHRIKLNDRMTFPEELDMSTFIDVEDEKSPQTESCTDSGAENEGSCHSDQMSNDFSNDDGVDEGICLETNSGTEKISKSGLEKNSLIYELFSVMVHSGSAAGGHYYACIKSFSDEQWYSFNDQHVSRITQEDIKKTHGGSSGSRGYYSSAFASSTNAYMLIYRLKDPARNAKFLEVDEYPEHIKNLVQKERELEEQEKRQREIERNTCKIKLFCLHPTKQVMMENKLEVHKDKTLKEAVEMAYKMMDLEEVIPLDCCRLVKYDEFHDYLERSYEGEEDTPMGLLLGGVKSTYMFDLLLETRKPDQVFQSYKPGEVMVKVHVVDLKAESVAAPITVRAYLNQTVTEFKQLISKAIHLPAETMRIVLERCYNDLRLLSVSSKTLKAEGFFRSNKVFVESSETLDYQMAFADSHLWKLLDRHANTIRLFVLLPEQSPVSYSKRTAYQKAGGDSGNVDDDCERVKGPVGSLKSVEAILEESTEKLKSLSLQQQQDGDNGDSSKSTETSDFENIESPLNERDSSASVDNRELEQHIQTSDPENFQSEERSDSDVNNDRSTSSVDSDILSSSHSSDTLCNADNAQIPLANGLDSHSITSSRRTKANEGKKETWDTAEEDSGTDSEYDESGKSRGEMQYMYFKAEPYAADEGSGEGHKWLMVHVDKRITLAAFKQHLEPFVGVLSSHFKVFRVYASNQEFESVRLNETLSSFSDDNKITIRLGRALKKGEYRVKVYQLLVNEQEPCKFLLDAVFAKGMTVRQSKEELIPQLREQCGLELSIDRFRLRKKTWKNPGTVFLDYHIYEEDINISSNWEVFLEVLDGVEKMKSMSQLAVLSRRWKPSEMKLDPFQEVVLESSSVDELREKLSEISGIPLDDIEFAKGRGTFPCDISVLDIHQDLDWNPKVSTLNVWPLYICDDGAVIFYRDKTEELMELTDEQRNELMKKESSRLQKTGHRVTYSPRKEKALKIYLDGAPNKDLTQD
Procedure, shortened: as §1

USP48 = target: T3, USP48 (UniProt Q86UV5)
T3 sequence (whole entry): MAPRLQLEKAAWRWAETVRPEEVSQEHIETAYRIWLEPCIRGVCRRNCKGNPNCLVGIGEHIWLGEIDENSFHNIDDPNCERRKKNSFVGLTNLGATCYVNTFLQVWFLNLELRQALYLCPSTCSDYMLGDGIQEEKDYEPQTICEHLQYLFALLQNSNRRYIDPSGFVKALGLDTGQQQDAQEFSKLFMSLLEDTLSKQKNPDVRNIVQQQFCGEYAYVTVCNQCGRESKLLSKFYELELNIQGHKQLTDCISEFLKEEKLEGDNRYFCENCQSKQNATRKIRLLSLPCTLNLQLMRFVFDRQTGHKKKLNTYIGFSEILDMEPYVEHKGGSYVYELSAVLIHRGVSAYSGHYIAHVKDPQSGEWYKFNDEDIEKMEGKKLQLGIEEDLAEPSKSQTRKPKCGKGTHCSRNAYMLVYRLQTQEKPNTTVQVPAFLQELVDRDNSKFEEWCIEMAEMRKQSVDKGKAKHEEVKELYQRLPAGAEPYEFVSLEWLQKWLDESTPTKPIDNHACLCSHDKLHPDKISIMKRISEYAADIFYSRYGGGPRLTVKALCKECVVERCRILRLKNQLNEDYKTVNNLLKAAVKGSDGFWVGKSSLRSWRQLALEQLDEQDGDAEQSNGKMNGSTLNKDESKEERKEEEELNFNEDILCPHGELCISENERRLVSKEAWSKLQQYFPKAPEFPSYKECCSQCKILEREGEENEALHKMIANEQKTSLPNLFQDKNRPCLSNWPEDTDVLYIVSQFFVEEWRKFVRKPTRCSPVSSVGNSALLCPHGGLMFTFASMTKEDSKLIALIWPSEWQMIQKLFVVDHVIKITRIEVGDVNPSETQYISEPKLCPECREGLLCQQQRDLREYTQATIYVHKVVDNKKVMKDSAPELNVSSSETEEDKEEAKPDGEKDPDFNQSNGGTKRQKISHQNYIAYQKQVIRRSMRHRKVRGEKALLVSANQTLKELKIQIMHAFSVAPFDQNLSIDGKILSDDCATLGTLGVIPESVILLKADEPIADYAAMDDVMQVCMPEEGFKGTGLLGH
Procedure, shortened: as §1

USP5 = target: T4, USP5 (UniProt P45974)
T4 sequence (whole entry): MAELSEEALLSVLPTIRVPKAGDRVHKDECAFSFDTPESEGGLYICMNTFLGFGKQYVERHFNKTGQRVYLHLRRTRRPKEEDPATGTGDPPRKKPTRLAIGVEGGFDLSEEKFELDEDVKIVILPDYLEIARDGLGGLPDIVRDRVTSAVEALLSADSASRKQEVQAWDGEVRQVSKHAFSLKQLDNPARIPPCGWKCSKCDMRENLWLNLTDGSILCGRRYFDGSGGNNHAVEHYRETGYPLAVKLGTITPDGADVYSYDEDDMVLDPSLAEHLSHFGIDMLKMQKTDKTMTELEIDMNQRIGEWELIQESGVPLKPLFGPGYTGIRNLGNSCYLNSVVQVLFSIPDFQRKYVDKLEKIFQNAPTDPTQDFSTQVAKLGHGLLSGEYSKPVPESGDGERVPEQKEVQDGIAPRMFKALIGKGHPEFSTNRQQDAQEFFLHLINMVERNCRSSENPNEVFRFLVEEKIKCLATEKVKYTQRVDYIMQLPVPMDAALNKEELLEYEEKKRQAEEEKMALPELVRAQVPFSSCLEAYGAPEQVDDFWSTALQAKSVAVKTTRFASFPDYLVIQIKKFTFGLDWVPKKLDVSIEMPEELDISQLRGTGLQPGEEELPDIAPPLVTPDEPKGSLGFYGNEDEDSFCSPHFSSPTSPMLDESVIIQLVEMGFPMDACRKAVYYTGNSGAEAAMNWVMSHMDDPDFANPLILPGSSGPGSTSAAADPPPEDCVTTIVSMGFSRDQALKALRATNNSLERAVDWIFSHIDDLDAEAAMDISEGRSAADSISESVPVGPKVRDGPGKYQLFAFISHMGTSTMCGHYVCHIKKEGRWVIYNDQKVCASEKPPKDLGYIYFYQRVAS
Procedure, shortened: as §1

USP54 = USP54 (UniProt Q70EL1)
Procedure, shortened: as §1

USP7 = USP7 (UniProt Q93009)
Chain of USP7 (Q93009 whole entry, looked up): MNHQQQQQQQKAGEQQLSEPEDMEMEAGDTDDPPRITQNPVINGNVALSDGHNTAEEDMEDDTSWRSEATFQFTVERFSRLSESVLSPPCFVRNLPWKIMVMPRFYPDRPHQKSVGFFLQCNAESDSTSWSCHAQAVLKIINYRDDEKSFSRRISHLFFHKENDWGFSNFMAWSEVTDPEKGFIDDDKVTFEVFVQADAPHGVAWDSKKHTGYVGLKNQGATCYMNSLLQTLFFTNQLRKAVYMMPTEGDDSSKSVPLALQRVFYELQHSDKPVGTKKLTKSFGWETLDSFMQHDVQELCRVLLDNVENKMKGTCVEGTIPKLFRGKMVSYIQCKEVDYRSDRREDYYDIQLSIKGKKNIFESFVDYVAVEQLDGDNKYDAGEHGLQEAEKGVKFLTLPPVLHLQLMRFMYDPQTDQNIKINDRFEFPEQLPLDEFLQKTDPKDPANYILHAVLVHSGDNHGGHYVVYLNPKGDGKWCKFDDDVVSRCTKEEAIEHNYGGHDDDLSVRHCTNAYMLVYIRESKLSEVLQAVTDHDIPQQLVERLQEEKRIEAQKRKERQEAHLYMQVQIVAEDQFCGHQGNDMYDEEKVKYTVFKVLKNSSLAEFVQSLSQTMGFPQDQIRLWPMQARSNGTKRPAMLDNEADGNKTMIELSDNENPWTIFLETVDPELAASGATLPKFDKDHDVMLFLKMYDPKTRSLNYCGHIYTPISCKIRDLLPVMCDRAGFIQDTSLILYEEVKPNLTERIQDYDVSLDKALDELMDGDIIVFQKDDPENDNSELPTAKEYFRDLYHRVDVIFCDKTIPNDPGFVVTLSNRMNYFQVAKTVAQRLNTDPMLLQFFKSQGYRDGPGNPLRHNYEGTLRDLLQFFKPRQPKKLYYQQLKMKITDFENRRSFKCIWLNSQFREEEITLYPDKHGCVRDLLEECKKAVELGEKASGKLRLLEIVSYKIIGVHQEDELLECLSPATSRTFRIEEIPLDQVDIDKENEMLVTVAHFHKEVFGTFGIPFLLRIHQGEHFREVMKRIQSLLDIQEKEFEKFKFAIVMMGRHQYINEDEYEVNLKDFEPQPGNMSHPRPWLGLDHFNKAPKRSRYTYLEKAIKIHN
Procedure, shortened: as §1

USP8 = target: T5, USP8 (UniProt P40818)
T5 sequence (whole entry): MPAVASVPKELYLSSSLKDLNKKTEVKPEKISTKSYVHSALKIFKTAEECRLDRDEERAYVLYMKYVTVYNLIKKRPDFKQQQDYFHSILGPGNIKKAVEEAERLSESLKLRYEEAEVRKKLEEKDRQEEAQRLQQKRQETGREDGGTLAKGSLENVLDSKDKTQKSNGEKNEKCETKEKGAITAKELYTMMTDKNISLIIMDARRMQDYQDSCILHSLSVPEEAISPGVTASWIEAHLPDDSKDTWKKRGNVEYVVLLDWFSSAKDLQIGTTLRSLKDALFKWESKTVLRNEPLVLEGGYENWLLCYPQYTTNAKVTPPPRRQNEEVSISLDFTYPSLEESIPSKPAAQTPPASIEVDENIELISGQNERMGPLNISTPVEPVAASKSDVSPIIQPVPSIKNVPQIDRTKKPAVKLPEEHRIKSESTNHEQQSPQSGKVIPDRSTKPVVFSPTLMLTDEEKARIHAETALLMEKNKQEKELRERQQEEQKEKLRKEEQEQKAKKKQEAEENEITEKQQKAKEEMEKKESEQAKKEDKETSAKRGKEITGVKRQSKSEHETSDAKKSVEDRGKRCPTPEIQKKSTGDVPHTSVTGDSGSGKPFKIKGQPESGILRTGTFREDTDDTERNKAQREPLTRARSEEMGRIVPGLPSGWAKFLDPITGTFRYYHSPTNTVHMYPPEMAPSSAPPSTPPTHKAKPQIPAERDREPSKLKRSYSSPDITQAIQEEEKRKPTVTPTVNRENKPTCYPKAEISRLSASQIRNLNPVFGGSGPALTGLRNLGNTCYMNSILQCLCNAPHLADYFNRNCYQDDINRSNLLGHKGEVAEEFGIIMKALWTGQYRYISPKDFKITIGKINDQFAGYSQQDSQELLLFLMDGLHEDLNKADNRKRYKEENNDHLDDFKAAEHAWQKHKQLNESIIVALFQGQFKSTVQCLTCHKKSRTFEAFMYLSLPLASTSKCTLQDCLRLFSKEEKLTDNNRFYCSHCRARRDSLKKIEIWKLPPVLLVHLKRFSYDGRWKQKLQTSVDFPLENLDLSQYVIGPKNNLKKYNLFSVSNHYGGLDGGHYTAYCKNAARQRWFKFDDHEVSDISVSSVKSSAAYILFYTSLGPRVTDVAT
Procedure, shortened: as §1

USP9X = USP9X (UniProt Q93008)
Chain of USP9X (Q93008 whole entry): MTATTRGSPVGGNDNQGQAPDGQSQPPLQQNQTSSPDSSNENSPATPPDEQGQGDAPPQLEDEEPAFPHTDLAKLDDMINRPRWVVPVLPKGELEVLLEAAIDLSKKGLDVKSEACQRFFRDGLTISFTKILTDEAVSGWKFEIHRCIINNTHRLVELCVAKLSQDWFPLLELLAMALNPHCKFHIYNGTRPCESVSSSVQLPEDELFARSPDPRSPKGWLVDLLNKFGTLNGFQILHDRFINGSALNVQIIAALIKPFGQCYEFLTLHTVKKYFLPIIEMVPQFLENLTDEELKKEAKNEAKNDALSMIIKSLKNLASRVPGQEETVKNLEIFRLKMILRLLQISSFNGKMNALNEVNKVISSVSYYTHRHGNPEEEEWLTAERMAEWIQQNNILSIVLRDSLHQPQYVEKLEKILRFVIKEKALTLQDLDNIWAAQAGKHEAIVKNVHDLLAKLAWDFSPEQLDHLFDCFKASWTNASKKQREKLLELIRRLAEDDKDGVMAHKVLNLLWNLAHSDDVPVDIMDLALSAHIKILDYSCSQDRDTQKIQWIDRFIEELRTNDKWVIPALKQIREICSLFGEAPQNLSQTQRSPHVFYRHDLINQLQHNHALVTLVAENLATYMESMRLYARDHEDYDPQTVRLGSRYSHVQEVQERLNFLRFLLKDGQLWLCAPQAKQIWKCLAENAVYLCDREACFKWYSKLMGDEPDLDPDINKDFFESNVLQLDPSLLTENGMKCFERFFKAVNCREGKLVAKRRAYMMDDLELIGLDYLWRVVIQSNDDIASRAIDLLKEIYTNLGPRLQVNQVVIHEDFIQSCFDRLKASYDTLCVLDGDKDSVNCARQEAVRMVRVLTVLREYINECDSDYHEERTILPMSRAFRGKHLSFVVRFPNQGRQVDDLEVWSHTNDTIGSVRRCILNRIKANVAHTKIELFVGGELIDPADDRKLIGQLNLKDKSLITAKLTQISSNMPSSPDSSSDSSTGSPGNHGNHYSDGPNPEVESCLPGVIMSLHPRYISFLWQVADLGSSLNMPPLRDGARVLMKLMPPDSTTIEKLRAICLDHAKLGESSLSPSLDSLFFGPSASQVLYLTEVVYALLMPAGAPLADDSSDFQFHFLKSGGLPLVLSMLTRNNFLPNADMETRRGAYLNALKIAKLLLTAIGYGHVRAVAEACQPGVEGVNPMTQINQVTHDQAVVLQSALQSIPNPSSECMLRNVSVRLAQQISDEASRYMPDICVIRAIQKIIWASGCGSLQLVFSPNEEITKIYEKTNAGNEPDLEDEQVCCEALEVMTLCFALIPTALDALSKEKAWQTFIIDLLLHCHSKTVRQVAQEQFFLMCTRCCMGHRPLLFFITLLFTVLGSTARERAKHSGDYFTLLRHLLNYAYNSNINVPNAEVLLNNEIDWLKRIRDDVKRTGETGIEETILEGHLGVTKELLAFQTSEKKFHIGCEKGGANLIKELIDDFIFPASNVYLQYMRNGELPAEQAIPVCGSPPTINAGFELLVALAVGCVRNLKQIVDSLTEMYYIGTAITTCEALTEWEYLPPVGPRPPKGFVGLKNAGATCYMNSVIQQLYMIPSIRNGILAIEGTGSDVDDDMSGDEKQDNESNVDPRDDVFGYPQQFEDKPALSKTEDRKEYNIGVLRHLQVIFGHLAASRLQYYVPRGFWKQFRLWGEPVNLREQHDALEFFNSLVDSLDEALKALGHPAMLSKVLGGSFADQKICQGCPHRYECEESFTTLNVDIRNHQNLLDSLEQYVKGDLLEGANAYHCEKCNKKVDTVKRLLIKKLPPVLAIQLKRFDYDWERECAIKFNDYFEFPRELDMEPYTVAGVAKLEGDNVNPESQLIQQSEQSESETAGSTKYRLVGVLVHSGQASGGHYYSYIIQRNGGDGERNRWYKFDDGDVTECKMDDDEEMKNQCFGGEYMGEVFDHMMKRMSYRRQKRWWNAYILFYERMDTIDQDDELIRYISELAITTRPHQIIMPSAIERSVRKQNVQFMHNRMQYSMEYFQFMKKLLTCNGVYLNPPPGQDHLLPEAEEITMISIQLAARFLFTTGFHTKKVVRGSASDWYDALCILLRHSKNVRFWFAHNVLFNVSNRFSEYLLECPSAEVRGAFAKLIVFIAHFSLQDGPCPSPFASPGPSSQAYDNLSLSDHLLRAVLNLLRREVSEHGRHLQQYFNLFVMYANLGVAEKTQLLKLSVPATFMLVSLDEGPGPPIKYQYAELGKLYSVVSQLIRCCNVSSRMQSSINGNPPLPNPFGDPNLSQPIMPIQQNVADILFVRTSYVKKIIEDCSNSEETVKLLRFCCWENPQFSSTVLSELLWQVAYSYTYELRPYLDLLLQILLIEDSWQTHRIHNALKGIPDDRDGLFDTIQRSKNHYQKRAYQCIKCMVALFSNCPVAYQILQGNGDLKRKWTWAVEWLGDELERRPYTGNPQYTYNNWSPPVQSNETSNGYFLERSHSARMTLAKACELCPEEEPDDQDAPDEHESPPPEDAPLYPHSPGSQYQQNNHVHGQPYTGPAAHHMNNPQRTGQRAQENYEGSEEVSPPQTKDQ
Procedure, shortened: as §1

UniProt O00487 = target: UniProt O00487
Chain of UniProt O00487 (O00487 whole entry): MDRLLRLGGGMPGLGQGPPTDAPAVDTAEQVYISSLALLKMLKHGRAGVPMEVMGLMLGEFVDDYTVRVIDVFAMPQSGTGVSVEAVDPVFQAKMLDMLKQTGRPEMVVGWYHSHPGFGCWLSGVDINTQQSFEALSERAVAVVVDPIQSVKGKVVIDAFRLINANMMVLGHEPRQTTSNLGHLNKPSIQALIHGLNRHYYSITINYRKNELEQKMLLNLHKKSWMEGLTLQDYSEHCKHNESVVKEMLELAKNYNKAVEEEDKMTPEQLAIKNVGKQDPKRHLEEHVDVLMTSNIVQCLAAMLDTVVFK
Procedure, shortened: as §1

Measured: log2 ratio of Biotin-Ahx-Ub-VS probe labelling

CN(CCc1ncc(Br)cn1)C(=O)CCl.Cl
inactive: USP42 0.325 | USP46 -0.136 | USP47 -0.331 | USP48 -0.46 | USP5 0.24 | USP54 0.619 | USP7 -0.266 | USP8 -0.602 | USP9X -0.319 | UniProt O00487 -0.0172
